# Results as given in the supplement of paper PMC8975748.
# Where a name gives a salt, the structure may show the parent alone.
# Test system: Saccharomyces cerevisiae BY4741 SeMeCo community
# Test: z-score of subpopulation abundance vs DMSO median, subpopulation auxotrophic for HL; higher = larger share of this subpopulation than in DMSO controls
# Settings: 10 µM; 24 h; SM minimal medium; subpopulation (auxotrophy): HL
# How it was run: (§1)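 Automated confocal microscopy of paraformaldehyde-fixed cells was used to follow a Saccharomyces cerevisiae BY4741 community carrying four plasmids, each restoring one auxotrophy and encoding a distinct fluorescent protein. The community was pre-grown overnight to OD600 1.0, diluted to 0.3, and added at 70 µl to 384-well plates acoustically predosed with library drugs (10 µM final) for 24 h of growth in minimal SM medium. Single-auxotroph fluorescent strains set thresholds and autofluorescence correction, and each subpopulation's abundance was scored as a z-score against the vehicle-well median.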
row,SMILES,z-score of subpopulation abundance
1,COCCCN1CCC(NC(=O)c2cc(Cl)c(N)c3c2OCC3)CC1 [Prucalopride],-0.99
2,CCOc1cc(NC(C)=O)ccc1C(=O)OC [Ethopabate],0.25
3,CN(C)CCN1C(=O)c2cccc3cc(N)cc(c23)C1=O [Amonafide],-0.12
4,COc1ccnc(C[S+]([O-])c2nc3cc(OC(F)F)ccc3[nH]2)c1OC (stereo not given) [Pantoprazole sodium],-0.43
5,CCOC(=O)C1=C(COCCN)NC(C)=C(C(=O)OC)C1c1ccccc1Cl (stereo not given) [Amlodipine Besylate],4.37
6,CC(C)(C)C(=O)C(Oc1ccc(Cl)cc1)n1ccnc1 (stereo not given) [Climbazole],2.46
7,COc1cc(N)c(Cl)cc1C(=O)NC1CCN(CCCOc2ccc(F)cc2)CC1OC (stereo not given) [Cisapride],-0.95
8,COc1ccc2[nH]c([S+]([O-])Cc3ncc(C)c(OC)c3C)nc2c1 (stereo not given) [Omeprazole],2.48
9,O=c1ccn(C2CC(O)C(CO)O2)c(=O)[nH]1 (stereo not given) [2-deoxyuridine],1.21
10,NC12CC3CC(CC(C3)C1)C2 [Amantadine HCl],-0.19
11,O=C1c2cccc3c2[C@H](CCC3)CN1[C@@H]1CN2CCC1CC2 [Palonosetron HCl],-0.31
12,CCCOc1ccc2[nH]c(NC(=O)OC)nc2c1 [Oxibendazole],0.7
13,C[C@]12CC[C@@H]3c4ccc(O)cc4CC[C@H]3[C@@H]1CC[C@@H]2OC(=O)CCC1CCCC1 [Estradiol Cypionate],-0.29
14,COc1ccc2c(c1)c(CC(=O)O)c(C)n2C(=O)c1ccc(Cl)cc1 [Indomethacin],-0.38
15,O=C(O)Cc1ccccc1Nc1c(Cl)cccc1Cl [Diclofenac Diethylamine],-1.1
16,C[C@@H](O)[C@H]1C(=O)N2C(C(=O)OCOC(=O)C(C)(C)C)=C(SC3CN(C4=NCCS4)C3)[C@H](C)[C@H]12 [Tebipenem Pivoxil],-0.41
17,COC(=O)C1=C(C)NC(C)=C(C(=O)OCC(C)C)C1c1ccccc1[N+](=O)[O-] (stereo not given) [Nisoldipine],0.67
18,NC(=O)Cc1cccc(C(=O)c2ccccc2)c1N [Nepafenac],0.69
19,CN(C)C[C@@H]1CCn2cc(c3ccccc32)C2=C(C(=O)NC2=O)c2cn(c3ccccc23)CCO1,1.61
20,Cc1ccc(-c2ncc(Cl)cc2-c2ccc(S(C)(=O)=O)cc2)cn1 [Etoricoxib],-0.03
21,CN(C)CCCN1c2ccccc2Sc2ccccc21 [Promazine hydrochloride],-0.82
22,CN(C)CCn1nnnc1SCC1=C(C(=O)O)N2C(=O)[C@@H](NC(=O)Cc3csc(N)n3)[C@H]2SC1 [Cefotiam hydrochloride],1.92
23,CN(C)CC(c1ccc(O)cc1)C1(O)CCCCC1 (stereo not given) [Desvenlafaxine],-0.75
24,Cc1ncc([N+](=O)[O-])n1CCOC(=O)c1ccccc1 [Metronidazole Benzoate],-0.69
25,O=C1C(CC[S+]([O-])c2ccccc2)C(=O)N(c2ccccc2)N1c1ccccc1 (racemic) [(+/-)-Sulfinpyrazone],-0.17

# Test system: Saccharomyces cerevisiae BY4741 SeMeCo community
# Test: z-score of subpopulation abundance vs DMSO median, subpopulation auxotrophic for HLU; higher = larger share of this subpopulation than in DMSO controls
# Settings: 10 µM; 24 h; SM minimal medium; subpopulation (auxotrophy): HLU
# How it was run: as §1
row,SMILES,z-score of subpopulation abundance
1,CCCCCOc1ccc(-c2ccc(-c3ccc(C(=O)N[C@H]4C[C@@H](O)[C@@H](O)NC(=O)[C@@H]5[C@@H](O)[C@@H](C)CN5C(=O)[C@H]([C@@H](C)O)NC(=O)[C@H]([C@H](O)[C@@H](O)c5ccc(O)cc5)NC(=O)[C@@H]5C[C@@H](O)CN5C(=O)[C@H]([C@@H](C)O)NC4=O)cc3)cc2)cc1,21.5
2,Cc1ccnc(NS(=O)(=O)c2ccc(N)cc2)n1 [Sulfamerazine],0.89
3,O=C(O)c1cc(-c2ccc(F)cc2F)ccc1O [Diflunisal],-0.75
4,C[C@@H]1[C@H](O)[C@@H](C)/C=C/C=C/C=C/C=C/C=C/C=C/C=C/[C@H](O[C@@H]2O[C@H](C)[C@@H](O)[C@H](N)[C@@H]2O)C[C@@H]2O[C@](O)(C[C@@H](O)C[C@@H](O)[C@H](O)CC[C@@H](O)C[C@@H](O)CC(=O)O[C@H]1C)C[C@H](O)[C@H]2C(=O)O [Amphotericin B],31.3
5,CO/N=C(\C(=O)N[C@@H]1C(=O)N2C(C(=O)O)=CCS[C@H]12)c1csc(N)n1 [Ceftizoxime sodium],-0.33
6,COC1C(O)CC(=O)OC(C)CC=CC=CC(OC2CCC(N(C)C)C(C)O2)C(C)CC(CC=O)C1OC1OC(C)C(OC2CC(C)(O)C(O)C(C)O2)C(N(C)C)C1O (stereo not given) [Spiramycin],-0.77
7,CC(C)(O/N=C(\C(=O)N[C@@H]1C(=O)N2C(C(=O)[O-])=C(C[n+]3ccccc3)CS[C@H]12)c1csc(N)n1)C(=O)O [Ceftazidime],0.34
8,C[C@@H]1C/C=C/C=C/C=C/C=C/[C@H](O[C@@H]2O[C@H](C)[C@@H](O)[C@H](N)[C@@H]2O)C[C@@H]2O[C@](O)(C[C@@H](O)C[C@H]3O[C@@H]3/C=C/C(=O)O1)C[C@H](O)[C@H]2C(=O)O [Natamycin],22.7
9,COCCCN1CCC(NC(=O)c2cc(Cl)c(N)c3c2OCC3)CC1 [Prucalopride],-0.6
10,CCOc1cc(NC(C)=O)ccc1C(=O)OC [Ethopabate],-0.1
11,CCCSc1ccc2[nH]c(NC(=O)OC)nc2c1 [Albendazole],0.38
12,CN(C)CCN1C(=O)c2cccc3cc(N)cc(c23)C1=O [Amonafide],0.2
13,COc1ccnc(C[S+]([O-])c2nc3cc(OC(F)F)ccc3[nH]2)c1OC (stereo not given) [Pantoprazole sodium],-0.16
14,CCOC(=O)C1=C(COCCN)NC(C)=C(C(=O)OC)C1c1ccccc1Cl (stereo not given) [Amlodipine Besylate],-3.58
15,CC(C)(C)C(=O)C(Oc1ccc(Cl)cc1)n1ccnc1 (stereo not given) [Climbazole],1.28
16,COc1cc(N)c(Cl)cc1C(=O)NC1CCN(CCCOc2ccc(F)cc2)CC1OC (stereo not given) [Cisapride],0.37
17,COc1ccc2[nH]c([S+]([O-])Cc3ncc(C)c(OC)c3C)nc2c1 (stereo not given) [Omeprazole],1.91
18,O=C1CCc2cc(OCCCCc3nnnn3C3CCCCC3)ccc2N1 [Cilostazol],-0.44
19,O=c1ccn(C2CC(O)C(CO)O2)c(=O)[nH]1 (stereo not given) [2-deoxyuridine],0.49
20,NC12CC3CC(CC(C3)C1)C2 [Amantadine HCl],-0.31

row,SMILES,z-score of subpopulation abundance
1,CO/N=C(\C(=O)N[C@@H]1C(=O)N2C(C(=O)OCOC(=O)C(C)(C)C)=C(/C=C\c3scnc3C)CS[C@H]12)c1csc(N)n1 [Cefditoren Pivoxil],0.74
2,O=C1c2cccc3c2[C@H](CCC3)CN1[C@@H]1CN2CCC1CC2 [Palonosetron HCl],-0.05
3,CCCOc1ccc2[nH]c(NC(=O)OC)nc2c1 [Oxibendazole],0.8
4,C[C@]12CC[C@@H]3c4ccc(O)cc4CC[C@H]3[C@@H]1CC[C@@H]2OC(=O)CCC1CCCC1 [Estradiol Cypionate],0
5,COc1ccc2c(c1)c(CC(=O)O)c(C)n2C(=O)c1ccc(Cl)cc1 [Indomethacin],-0.33
6,O=C(O)Cc1ccccc1Nc1c(Cl)cccc1Cl [Diclofenac Diethylamine],-0.36
7,Clc1ccccc1C(c1ccccc1)(c1ccccc1)n1ccnc1 [Clotrimazole],3.78
8,C[C@@H](O)[C@H]1C(=O)N2C(C(=O)OCOC(=O)C(C)(C)C)=C(SC3CN(C4=NCCS4)C3)[C@H](C)[C@H]12 [Tebipenem Pivoxil],-0.99
9,COC(=O)C1=C(C)NC(C)=C(C(=O)OCC(C)C)C1c1ccccc1[N+](=O)[O-] (stereo not given) [Nisoldipine],0.34
10,NC(=O)Cc1cccc(C(=O)c2ccccc2)c1N [Nepafenac],0.04
11,CN1C2CCCC1CC(NC(=O)c1nn(C)c3ccccc13)C2 (stereo not given) [Granisetron],-0.07
12,CN(C)C[C@@H]1CCn2cc(c3ccccc32)C2=C(C(=O)NC2=O)c2cn(c3ccccc23)CCO1,1.21
13,Cc1ccc(-c2ncc(Cl)cc2-c2ccc(S(C)(=O)=O)cc2)cn1 [Etoricoxib],0.34
14,Cc1ccc(Sc2ccccc2N2CCNCC2)c(C)c1,0.19
15,CN(C)CCCN1c2ccccc2Sc2ccccc21 [Promazine hydrochloride],0.06
16,CN(C)CCn1nnnc1SCC1=C(C(=O)O)N2C(=O)[C@@H](NC(=O)Cc3csc(N)n3)[C@H]2SC1 [Cefotiam hydrochloride],1.21
17,CN(C)CC(c1ccc(O)cc1)C1(O)CCCCC1 (stereo not given) [Desvenlafaxine],-1.12
18,Cc1ncc([N+](=O)[O-])n1CCOC(=O)c1ccccc1 [Metronidazole Benzoate],-1.28
19,O=C1C(CC[S+]([O-])c2ccccc2)C(=O)N(c2ccccc2)N1c1ccccc1 (racemic) [(+/-)-Sulfinpyrazone],0.61
20,COc1ccccc1OCC(O)CN1CCN(CC(=O)Nc2c(C)cccc2C)CC1 (stereo not given) [Ranolazine 2HCl],-0.68
